# Experimental data reported in PubChem BioAssay AID2685 (National Center for Advancing Translational Sciences (NCATS), 2010).
# Screen size: about 320,000 compounds; about 2,100 (0.66%) were called active. About 53% were inconclusive and are not listed. The sample holds actives, similar compounds and a random draw of the others, so the mix is not that of the screen. The call rests on the fitted dose curve; in most records, active means well fitted inhibition curve with a large enough effect in the signal ratio, with a control signal flat (not every such curve was filed as active); inconclusive means small, poorly fitted or top-dose-only effect, or effect the other way, or a change in a side signal; inactive means flat fitted curve, though single readings scatter; the % refers to the signal ratio.
# Test: qHTS Assay for Lipid Storage Modulators in Drosophila S3 Cells;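 on cell number change: cells counted by Cell Tracker Red CMTPX staining in the red channel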; on lipid storage change, negative = inhibition: on the % scale 0 is the no-effect control and ±100 the full control effect
# Settings: BODIPY lipid droplet fluorescence, 18-24 h, cells fed with added oleic acid; cell number change: measured here: cell count max response; series mostly up to 46.1 µM; lipid storage change, negative = inhibition: at the top concentration
# How it was run: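 Drosophila S3 cells got compounds at several concentrations plus oleic acid (400 uM solution). Laser-scanning cytometry with 488 nm excitation read lipid droplets at 500-530 nm and cells at 575-640 nm. Percent activity was relative to 20 uM Triacsin C.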
# Potency means the concentration at half of the fitted maximal effect.
SMILES,"lipid storage change, negative = inhibition",cell number change [%],Potency,outcome
Oc1ccc(Br)cc1-c1cc(-c2ccccc2Cl)[nH]n1,-22.2% (inactive),-23.2,,
CCCS(=O)(=O)c1nc(S(=O)(=O)c2ccc(C)cc2)c(NCCCN(C)C)s1,1.35% (inactive),6.73,,
CCOc1ccccc1N1CC(C(=O)N2CCOCC2)CC1=O (stereo unspecified),,13.3,,inactive
CCCNC(=O)CSCc1nc(-c2ccc(SC)cc2)oc1C,6.01% (inactive),10.2,,
CC1Cc2cc(S(=O)(=O)NCc3ccccc3)ccc2N1C(=O)C1CC1 (stereo unspecified),-7.65% (inactive),-26.2,,
N#Cc1c(C(F)(F)F)cc(-c2ccc(F)cc2)nc1SCC(=O)O,,0.873,,inactive
O=C(CNC(=O)c1ccco1)N=Nc1c(O)[nH]c2ccc([N+](=O)[O-])cc12,,26.6,1.03 µM (active),
O=C(CNC(=O)c1ccco1)Nc1ccncc1,23% (inactive),,,
Cn1cccc1P(=O)(c1cccn1C)c1cccn1C,,-5,5.17 µM (active),
O=C(N/N=C/c1ccco1)c1cc(-c2ccccc2)nc2ccccc12,,-7.31,29.1 µM (active),
COc1ccccc1C1NC(=O)NC(C)=C1C(=O)OCc1ccccc1 (stereo unspecified),7.18% (inactive),8.03,,
Cc1ccc(C(=O)N2CCC3(CC2)Oc2ccc(F)cc2C(=O)C32CC(c3ccccc3)=NO2)s1 (stereo unspecified),11.6% (inactive),11.1,,
CCCCOC(=O)C1C2C=CC3(CN(CCc4ccccc4)C(=O)C13)O2 (stereo unspecified),9.44% (inactive),-8.47,,
O=C1Nc2ccc(Br)cc2C12NNc1ccccc1O2 (stereo unspecified),,,23.1 µM (active),
FC(F)(F)c1cccc(-c2ccn3ncnc3n2)c1,8.44% (inactive),16.1,,
CC12C(=O)N(n3cnnc3)C(=O)C1C1C=CC2C1 (stereo unspecified),,2.58,18.4 µM (active),
COc1ccc2[nH]c(=O)c(CN(Cc3cccnc3)Cc3nnnn3CC3CCCO3)cc2c1 (stereo unspecified),10.3% (inactive),-7.7,,
O=C(O)c1ccc2c(c1)C(=O)N(c1ncccn1)C2=O,2.95% (inactive),-0.987,,
CC(=O)NC(C)C(=O)OCc1ccc(Cl)cc1Cl (stereo unspecified),,,,inactive
CNCC(=O)N1CCN(c2ncc(C(F)(F)F)cc2Cl)CC1,4.67% (inactive),-11.3,,
O=C(Cc1ccc(Cl)cc1)NNC(=O)C1CC=CCC1C(=O)O (stereo unspecified),,,18.4 µM (active),
O=C(Nc1cccc(C(F)(F)F)c1)c1sc(Cl)nc1C(F)(F)F,,-10.2,10.3 µM (active),
Cc1cccc(-c2nc3sc(C)cc3c(=O)o2)c1,-0.0238% (inactive),1.66,,

SMILES,"lipid storage change, negative = inhibition",cell number change [%],Potency,outcome
CCOC(=O)CNC(=O)CSc1nc(Cc2cccs2)nc2ccccc12,,-11.5,,inactive
CC(C)(C)c1nc(CN2CCOCC2)cc(CN2CCOCC2)c1O,,19.4,,inactive
Cc1nc2cc(Nc3nnc(-c4ccccc4)c4ccccc34)ccc2n1C,,-29.7,11.6 µM (active),
COC(=O)/C=C1\SC(=NC(=O)c2cccc(Cl)c2)NC1=O,-25.1% (inactive),-23.4,,
CC(=O)Nc1ccc2oc(-c3ccccc3)nc2c1,10.5% (inactive),17.7,,
N=c1c(S(=O)(=O)c2ccc(Cl)cc2)cc2c(=O)n3ccccc3nc2n1C1CCCC1,,,13 µM (active),
O=c1[nH]c(=O)c2nnc(N/N=C\c3ccc(O)cc3)nc2[nH]1,1.17% (inactive),-0.285,,
Cn1cccc1/C=N/NC(=O)CSc1nc2ccccc2[nH]1,15.8% (inactive),5.5,,
COc1cccc(CC(NC(C)=O)C(=O)NC2CCN(C(=O)c3ccc(Cl)cc3)CC2)c1 (stereo unspecified),,-13.3,3.26 µM (active),
CCNC(=S)N1CCc2cc(OC)c(OC)cc2C1COc1ccc(OC)cc1 (stereo unspecified),6.83% (inactive),-7.02,,
CC(C)(C)c1ccc(OC(=O)Cn2c(C(F)(F)F)nc3ccccc32)cc1,,-15.3,13 µM (active),
CCCCN(C(=S)NC(=O)c1ccccc1)c1c(N)n(Cc2ccccc2)c(=O)[nH]c1=O,-6.94% (inactive),-12.7,,
Cc1cc(C)n(-c2nnc(C)c(=O)[nH]2)n1,4.01% (inactive),,,
CC(=O)NCCc1nc2cc(NC(=O)c3cccc([N+](=O)[O-])c3)ccc2n1C,13.5% (inactive),,,
COCCNC(=O)c1c(N)n(/N=C/c2ccc(F)cc2)c2nc3ccccc3nc12,3.89% (inactive),21.5,,
COc1ccc(Cc2c(C)nc(N)nc2Cl)cc1,16.4% (inactive),9.54,,
CC1=C(C)CC(C(=O)NCC(=O)c2ccccc2)C(C(=O)O)C1 (stereo unspecified),,,,inactive
COc1ccc(OC)c(NC(=O)C2CCCCC2C(=O)O)c1 (stereo unspecified),4.14% (inactive),2.85,,
Cc1ccc(-c2ccccc2NC(=O)CS(=O)CC(=O)Nc2ccc(C)c(Cl)c2)o1 (stereo unspecified),,-13,23.1 µM (active),
NC(=O)CCCc1nc(-c2ccccc2Cl)no1,,-20.4,,inactive
O=S(=O)(Nc1ccc(F)cc1)c1ccc(NS(=O)(=O)c2cccs2)cc1,,5.22,3.66 µM (active),
CCCS(=O)(=O)N1CCN(C(=O)c2cccnc2)CC1,,,,inactive
CN(CC(=O)Nc1ccc(F)cc1)C(=O)c1ccc(N2C(=O)CCC2=O)cc1,14.9% (inactive),5.41,,

SMILES,"lipid storage change, negative = inhibition",cell number change [%],Potency,outcome
COc1ccc(-c2cc(C(=O)NN)[nH]n2)cc1OC,0.0767% (inactive),0.0556,,
CN1c2ccccc2C(O)=C(C(=O)Nc2ccccc2)S1(=O)=O,15.4% (inactive),,,
CCOCCCNC(=O)Cn1cc2c(n1)CCCC2,-2.58% (inactive),13.2,,
O=C(O)Cc1sc(Nc2cccc3ccccc23)nc1-c1ccc(Cl)cc1,8.83% (inactive),13.4,,
CCN1C(=O)[C@H]2[C@@H](c3ccc(-c4ccccc4)cc3)N[C@@](CC(C)C)(C(=O)OC)[C@H]2C1=O,7.26% (inactive),7.59,,
COCCCNC(=O)c1cc(OC)c(OC)c(OC)c1,,-1.92,16.4 µM (active),
Cc1cccc(Nc2nc(N)nc(CN3CCN(c4ccc(F)cc4)CC3)n2)c1,13.2% (inactive),-18.7,,
COc1ccc(OC)c(S(=O)(=O)N2CCCC(C(=O)N3CCC(C(N)=O)CC3)C2)c1 (stereo unspecified),29.6% (inactive),,,
N#C/C(=C/c1ccc(OCc2ccc(C(=O)O)cc2)cc1)C(=O)Nc1ccccc1,0.353% (inactive),14.9,,
COC(=O)CN1C(=S)N(C)C(=O)/C1=C/c1cccs1,,,,inactive
COc1ccc(CCNC(=O)CSc2ccc(-c3ccccc3)nn2)cc1,-1.45% (inactive),2.87,,
CC(=O)c1cccc(NC(=O)N2CCN(S(C)(=O)=O)CC2)c1,,,11.6 µM (active),
O=C(CN1CC(=O)Nc2ccccc21)NCCc1ccc(Cl)cc1Cl,,-5.87,,inactive
CCCCC(=O)NC(c1ccccc1OC)c1ccc2cccnc2c1O (stereo unspecified),-21.7% (inactive),-24,,
COc1ccc(C(=O)COC(=O)CNC(=O)c2ccc(OC)cc2)cc1,8.54% (inactive),,,
O=C(Nc1ccccc1NC(=O)c1ccco1)c1ccco1,,-11,,inactive
CSc1nnc(C)c(=O)n1COC(=O)COc1ccc(Cl)cc1,8.1% (inactive),11.4,,
COC(=O)COc1ccc(S(=O)(=O)N2CCCCCC2)cc1,9.35% (inactive),19.9,,
Cc1cc(C)cc(N2CC(C)(C)C2=O)c1,-16.4% (inactive),,,
Cc1ccc(NC(=O)c2c(O)c3ccccc3n(C)c2=O)nc1,8.6% (inactive),-15.8,,
CN(C)CCCN(C(=O)c1ccc(S(=O)(=O)N2CCOCC2)cc1)c1nc2ccc(F)cc2s1,,15.4,,inactive
CCC(CC)C(=O)N(c1ccc(F)cc1)C1C=CS(=O)(=O)C1 (stereo unspecified),21.6% (inactive),-1.72,,
COCCN1C(=O)C(O)=C(C(=O)c2ccco2)C1c1cccc(Oc2ccccc2)c1 (stereo unspecified),3.16% (inactive),11.9,,

SMILES,"lipid storage change, negative = inhibition",cell number change [%],Potency,outcome
Cc1ccc(OCC(=O)Nc2ccc(N3CCN(S(C)(=O)=O)CC3)cc2)cc1,,18.1,,inactive
Cc1c2ccccc2nc2c(F)c(NCCO)c(F)c(F)c12,-22.8% (inactive),-2.87,,
CCN(CC)S(=O)(=O)c1ccc(N2CCOCC2)c(NS(=O)(=O)c2ccc(C)c(C)c2)c1,-10.2% (inactive),16,,
CC(C)=CCN1CCN(Cc2cnc(-c3ccccc3)s2)CC1CCO (stereo unspecified),-2.06% (inactive),-2.03,,
O=[N+]([O-])c1cccc(-c2ccc(C(=S)N3CCOCC3)o2)c1,-17.7% (inactive),15.8,,
CC(C)(C)C(=O)c1sc2nc(-c3cccs3)cc(C(F)(F)F)c2c1N,-18.4% (inactive),-8.91,,
CC12CN3CC(C)(CN(C1)C3c1ccccc1F)C2 (stereo unspecified),4.33% (inactive),,,
Cc1ccc(CNC(=O)CSc2nccn(-c3ccc(C)c(F)c3)c2=O)cc1,,-20,14.6 µM (active),
O=C(COC(=O)c1c(Cl)cccc1Cl)NC1CCCCC1,3.06% (inactive),,,
O=C(O)c1ccc(NS(=O)(=O)c2ccc(N3CCCC3)c([N+](=O)[O-])c2)cc1,0.165% (inactive),8.51,,
COc1cccc(CC(=O)N(CCC2=CCCCC2)c2c(N)n(Cc3ccccc3)c(=O)[nH]c2=O)c1,24.1% (inactive),-11.8,,
COC(=O)c1ccc(NC(=S)N2CCCC2)cc1,-1.49% (inactive),-8.77,,
OCCNCc1cc(Br)ccc1OCc1ccc(F)cc1,-27.1% (inactive),-0.637,,
CCc1ccc(OCCCCCn2ccnc2)cc1,,-11.6,4.61 µM (active),
Cc1cc(C)n(C(=O)CCCC(=O)n2nc(C)cc2C)n1,9.69% (inactive),-1.02,,
CC(=O)N1CCc2cc(S(=O)(=O)Nc3ccc(C)cc3)ccc21,-2.71% (inactive),8.46,,
O=S(=O)(Nc1cccc(Cl)c1)c1ccc(-n2cccn2)cc1,,,,inactive
COc1ccc(CC(=O)Nc2cccc(S(=O)(=O)N3CCOCC3)c2)cc1OC,,-21.4,23.1 µM (active),
O=[N+]([O-])c1cccnc1NCCNc1ncc(C(F)(F)F)cc1Cl,-22.1% (inactive),-29.3,,
O=C(CN(Cc1ccccc1)C(=O)CCC(=O)Nc1nccs1)NCc1ccccc1,,-17.1,,inactive
Nc1c(C(=O)Nc2ccc(S(=O)(=O)N3CCCC3)cc2)sc2nc3cc4c(cc3cc12)CCC4,-10.7% (inactive),6.36,,
COc1cc(NC(=S)NCc2ccco2)cc(OC)c1OC,7.9% (inactive),-1.1,,
CCc1cccc(NC(=S)N(CCN(C)C)C(C)c2ccncc2)c1 (stereo unspecified),,-2.18,,inactive
